The list is not random: actives were taken first. Their share in the collection is about 3.8%.
HBB splice mod – hemoglobin beta splicing modulation | HBB splicing reporter cell assay, activation; EGFP reporter with mutant IVS2-654 intron; response scale: normalised to 500 nM splice-correcting PNA | Potency, µM (top dose mostly 46.1 µM), most hits filed as activators | 65,000 compounds, 0.06% hits
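Compounds were applied for 2 days to HeLa EGFP-654 cells, 500/well in Optimem with 2% FCS. The reporter's EGFP is disrupted by mis-splicing of beta-globin intron IVS2-654. Readout: summed well GFP fluorescence from 488 nm laser scanning; reference was 500 nM antisense […] 654 PNA.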
GFP derepression – derepresses silenced GFP locus in mouse C127i cells. mouse C127i GFP locus derepression, cytometry, 30 h. Potency, µM (highest dose often 46.1 µM). 68,000 compounds, 0.09% hits
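Derepression screen: silenced CMV-GFP reporter in murine C127i cells, 30 h compound incubation at 37 C, washed cells imaged by laser-scanning cytometer to enumerate GFP-expressing objects of 20 to 120 um.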
Ub-GFP proteasome – inhibits proteasome, raising ubiquitin-GFP reporter fluorescence; Ubiquitin-GFP reporter cells, proteasome inhibition, GFP fluorescence; response scale: untreated = 0%, 10 µM MG-132 = 100%; Potency, µM (highest dose often 45.9 µM), hits mostly activators; 67,000 tested, under 10 active; active = well fitted activation curve with a large enough effect, not every such curve was filed as active; inconclusive = small, poorly fitted or top-dose-only effect, or another doubt; inactive = no such curve, though single readings can be large or run the other way
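Proteasome blockade was scored as a rise in GFP-expressing U2OS cells carrying a ubiquitin(G76V)-GFP construct, imaged after 4 hr compound treatment at 37 °C across a 46 uM–2.9 nM series.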
HEK293 cAMP ctrl – raises cAMP in parental HEK293 cells, TSHR agonist counter-screen; parental HEK293 CNG cAMP sensor, membrane potential fluorescence; Potency, µM (doses to about 57.1 µM), actives largely listed as activators; 73,000 compounds, 2.5% hits; note: nearly all actives have a fitted effect of over 55% in size
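Parental HEK 293 cells stably expressing a cAMP-gated CNG channel were loaded with membrane potential dye containing 100 uM RO 20-1724 for 60 min. Compound added for 30 min; depolarization read as fluorescence intensity at 590 nm.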
TSHR agonist – agonists of human thyroid stimulating hormone receptor; P16473; HEK293-CNG-TSHR cells (CNG channel as cAMP sensor), membrane potential dye, cAMP; Potency, µM (series often up to 57.1 µM), usual class: activators; 73,000 compounds, 0.48% hits; AID 926; active = well fitted activation curve with a large enough effect in the main read-out, with a control signal flat, not every such curve was filed as active; inconclusive = small, poorly fitted or top-dose-only effect, or a change in a side signal; inactive = no such curve, though single readings can be large or run the other way; reference of the percent scale not stated here;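 note: the control signal comes from parental cells without the receptor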
Target sequence (P16473 whole entry, looked up): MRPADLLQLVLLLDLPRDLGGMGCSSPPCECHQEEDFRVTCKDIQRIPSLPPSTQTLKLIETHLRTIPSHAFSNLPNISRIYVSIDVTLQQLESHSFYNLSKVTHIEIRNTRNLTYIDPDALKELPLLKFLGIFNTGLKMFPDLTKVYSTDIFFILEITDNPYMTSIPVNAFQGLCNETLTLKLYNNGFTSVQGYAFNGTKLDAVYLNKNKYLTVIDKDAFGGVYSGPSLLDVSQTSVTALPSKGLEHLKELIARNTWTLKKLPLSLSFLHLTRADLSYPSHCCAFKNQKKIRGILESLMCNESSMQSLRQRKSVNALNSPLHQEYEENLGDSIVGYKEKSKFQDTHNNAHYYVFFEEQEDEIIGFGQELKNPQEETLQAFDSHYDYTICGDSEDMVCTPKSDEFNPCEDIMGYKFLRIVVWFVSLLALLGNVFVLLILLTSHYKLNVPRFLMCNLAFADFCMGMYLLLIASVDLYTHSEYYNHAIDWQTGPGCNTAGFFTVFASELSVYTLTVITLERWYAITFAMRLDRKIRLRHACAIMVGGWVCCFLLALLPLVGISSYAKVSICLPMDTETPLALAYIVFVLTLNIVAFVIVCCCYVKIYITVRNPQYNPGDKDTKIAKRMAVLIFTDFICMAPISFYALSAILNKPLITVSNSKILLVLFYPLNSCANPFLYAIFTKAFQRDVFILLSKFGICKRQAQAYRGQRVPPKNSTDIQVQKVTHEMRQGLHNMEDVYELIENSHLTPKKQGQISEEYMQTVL
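HEK 293 cells stably expressing TSHR and a modified CNG channel, with CNG-only parental cells as counterscreen, were preloaded 60 min at room temperature with membrane potential dye containing 100 uM RO 20-1724. Compound exposure was 30 min, and depolarization was read as fluorescence at 590 nm.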
ERK AVP inh – blocks ERK signaling stimulated by vasopressin | HEK293-V1b, vasopressin-stimulated pERK AlphaScreen | 72,000 compounds, 0.99% hits | Potency, µM (doses to about 57.5 µM), most hits filed as inhibitors; note: nearly all actives have a fitted effect of over 55% in size
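qHTS, compounds titrated on V1b-expressing HEK293 cells. Preincubation 30 min at 37C, vasopressin 25 nM for 5 min, lysis 10 min, bead incubation 5 hr at room temperature.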
Each line names hits and unclear results; the compound was inactive in the other large screens. Unless noted, calls come from the whole dose curve; as a rule, active = well fitted curve in the direction sought with a large enough effect; inconclusive = small, poorly fitted or top-dose-only effect, or another doubt; inactive = no such curve, though single readings can be large; an effect the other way counts as inactive or inconclusive.

CC(=O)OC[C@@H]1O[C@@H](O/N=C2/C[C@@H](O)[C@@H](O)[C@@H]3[C@H]4C(=O)N(c5ccc(F)cc5F)C(=O)[C@@H]4CC[C@@H]23)[C@H](OC(C)=O)[C@H](OC(C)=O)[C@@H]1OC(C)=O	none (no result: GFP derepression, Ub-GFP proteasome, TSHR agonist)
COCCn1c(=O)c(C)nc2cnc(OCc3ccccc3)nc21	HEK293 cAMP ctrl 3.2µM, TSHR agonist inconclusive, ERK AVP inh inconclusive
CC(C)CCNC(=O)C1CCN(S(=O)(=O)c2ccc3c(c2)CCC(=O)N3)CC1	HEK293 cAMP ctrl 6.3µM, TSHR agonist inconclusive
CCNc1ccccc1	none (no result: GFP derepression, Ub-GFP proteasome)
CC(=O)N1CCC2(CCN(Cc3ccc(C#N)cc3)CC2)CC1	HEK293 cAMP ctrl inconclusive, TSHR agonist inconclusive
C[C@@H]1C=C[C@](Cc2ccccc2)(C(=O)O)N1C(=O)c1ccccc1	none (no result: GFP derepression, Ub-GFP proteasome)
N#CCCn1c(=O)c(CCc2ccccc2)nc2cnc(OCc3ccccc3)nc21	HEK293 cAMP ctrl 4µM, TSHR agonist inconclusive, ERK AVP inh inconclusive
COc1cccc(/C=N/n2c(C)nc3ccccc32)c1OC	HEK293 cAMP ctrl 16µM, TSHR agonist inconclusive, ERK AVP inh inconclusive (no result: Ub-GFP proteasome)
CCOC(=O)c1[nH]c(C)c(CN(CCc2ccc(OC)c(OC)c2)C(=O)CCCC(=O)O)c1C	none
CC(C)OCCCNc1ncnc2c1[nH]c1ccccc12	HEK293 cAMP ctrl inconclusive, TSHR agonist inconclusive, ERK AVP inh inconclusive
COc1cc(C(=O)Nc2nc(-c3cccs3)cs2)cc(OC)c1OC	HEK293 cAMP ctrl inconclusive, TSHR agonist inconclusive, ERK AVP inh 3.2µM (no result: Ub-GFP proteasome)
CCOC(=O)CCCN	none
CC(=O)Nc1ccccc1-c1ccc(C)o1	none (no result: HBB splice mod)
c1ccc(CN(Cc2ccco2)C(c2ccncc2)c2nnnn2C2CCCC2)cc1 (stereo not given)	HEK293 cAMP ctrl 10µM, TSHR agonist inconclusive
CCOC(=O)c1cc(C)n(CCc2ccccc2)c1C	HEK293 cAMP ctrl 25µM, TSHR agonist inconclusive
CCC(C)(C)C(=O)O[C@@H]1C[C@H](C)C=C2C=C[C@H](C)[C@@H](CC[C@H]3C[C@@H](O)CC(=O)O3)[C@H]21	none (no result: TSHR agonist)
COC(=O)c1cc(CSc2nnc(-c3ccccc3)c(-c3ccccc3)n2)oc1C	none
C[C@H]1[C@H](C)CC[C@]2(C(=O)O)CC[C@]3(C)C(=CCC4[C@@]5(C)C[C@@H](O)[C@H](O)[C@@](C)(CO)[C@@H]5CC[C@]43C)[C@H]12 (stereo not given in full)	none (no result: HBB splice mod, GFP derepression, Ub-GFP proteasome, HEK293 cAMP ctrl, TSHR agonist)
O=C(O)CSc1nnc(-c2ccccc2O)n1Cc1ccccc1	none
CO[C@H]1COC(=O)CCC[C@H](C)[C@H](OC)COC(=O)C/C=C\[C@@H]1C	none (no result: GFP derepression, Ub-GFP proteasome)
CC(C)CC(c1nnnn1Cc1ccco1)N1CCN(c2cccc(Cl)c2)CC1 (stereo not given)	HEK293 cAMP ctrl 10µM, TSHR agonist inconclusive
CCOC(=O)c1nnn(-c2nonc2N)c1COc1ccccc1	HEK293 cAMP ctrl 13µM, TSHR agonist inconclusive
CC(C)NC(=O)N1CCC2(CC1)CCN(C(=O)c1cnccn1)CC2	none
C=CCn1c(SCC(=O)Nc2cc(C)c(Cl)cc2OC)nnc1-c1ccco1	HEK293 cAMP ctrl 25µM, TSHR agonist inconclusive
O=C(Nc1sc2c(c1C(=O)NC1CCCCC1)CCC2)c1ccco1	TSHR agonist 15.8µM
COc1cccc(Cn2c(=O)c(-c3cn(C)c4ccccc34)nc3cncnc32)c1	none (no result: TSHR agonist)
COC(=O)[C@@]1(Cc2ccc(OC)cc2)[C@H]2c3cc(C(=O)N(C)C)n(Cc4cc(C)n(C)n4)c3C[C@H]2CN1C(=O)c1ccccc1	HEK293 cAMP ctrl inconclusive, TSHR agonist inconclusive (no result: GFP derepression, Ub-GFP proteasome)
N#Cc1ccc(NC(=O)c2cc3cc4c5c(c3oc2=N)CCCN5CCC4)cc1	GFP derepression 10µM
COc1ccc(C(=O)N2CCC3(CC2)CCN(c2cccc(-c4ccccc4)c2)CC3)cc1	HEK293 cAMP ctrl inconclusive, TSHR agonist inconclusive, ERK AVP inh inconclusive
COC(=O)N1CCC2(CCN(Cc3nccs3)CC2)CC1	none
CCCC(=O)N1CCN(c2ccc(NC(=O)c3cc4ccccc4o3)cc2Cl)CC1	ERK AVP inh 7.9µM
Cn1c(C(=O)N(Cc2ccccc2)Cc2ccccn2)cc2sccc21	HEK293 cAMP ctrl 16µM, TSHR agonist inconclusive
Cc1onc(-c2ccccc2Cl)c1C(=O)Nc1ccc(OCC(=O)N2CCOCC2)cc1	HEK293 cAMP ctrl 4µM, TSHR agonist inconclusive
CCC(c1nnnn1CCc1ccccc1)N(Cc1ccco1)Cc1cc2cccc(C)c2[nH]c1=O (stereo not given)	HEK293 cAMP ctrl 15.8µM, TSHR agonist inconclusive (no result: HBB splice mod)
COC(=O)c1ccc(C(/C=C/[C@@H](C)C(=O)NCCc2c[nH]c3ccccc23)NC(=O)OCc2ccccc2)cc1 (stereo not given in full)	none (no result: GFP derepression, Ub-GFP proteasome)
CCC(c1nnnn1C1CCCC1)N(Cc1cccs1)Cc1cc2cc(C)ccc2[nH]c1=O (stereo not given)	none (no result: TSHR agonist)
COC(=O)c1ccc(NC(=O)C2CCCN2S(=O)(=O)c2ccc(OC)cc2)cc1 (stereo not given)	none (no result: TSHR agonist)
CN1CCc2cc(Cl)c(O)cc2[C@@H](c2ccccc2)C1	HEK293 cAMP ctrl 25.1µM, TSHR agonist inconclusive (no result: HBB splice mod)
COc1ccc(C(=O)Nc2cccc(-c3nc4ncccc4o3)c2C)cc1OC	none (no result: HBB splice mod)
CNC(=O)Oc1ccc2c(c1)[C@@]1(C)CCN(C)C1N2C (stereo not given in full)	none (no result: HBB splice mod, GFP derepression, Ub-GFP proteasome, HEK293 cAMP ctrl, TSHR agonist)
CCN1CCN(S(=O)(=O)c2ccc3[nH]c(=O)oc3c2)CC1	HEK293 cAMP ctrl 31.6µM, TSHR agonist inconclusive (no result: GFP derepression, ERK AVP inh)
COc1ccc(-c2nnc(CSc3nc4ccccc4c(=O)n3CC(C)C)o2)cc1OC	HEK293 cAMP ctrl 7.94µM, TSHR agonist inconclusive, ERK AVP inh inconclusive
COc1ccc(N(C(=O)c2ccco2)S(=O)(=O)c2cc(OC)ccc2OC)cc1	HEK293 cAMP ctrl 15.8µM, TSHR agonist inconclusive
Cc1ccccc1CN1C2=NCCN2C(=O)C2=C1CCN(Cc1ccccc1)C2	none
O=C(CS(=O)(=O)c1ccccc1)Nc1nc(-c2ccccc2)cs1	ERK AVP inh 40µM
O=C(c1ccncc1)N1CCC[C@@]2(CCN(C(c3ccccc3)c3ccccc3)C2)C1	HEK293 cAMP ctrl 3.98µM, TSHR agonist inconclusive
CC(=O)[C@@H]1[C@H]2[C@@H](C(=O)[C@H]3OC[C@H]2O3)[C@@H]2C=Cc3ccccc3N12	none (no result: HBB splice mod, ERK AVP inh)
Nc1nc2c(c(=O)[nH]1)N=C(CNc1ccc(C(=O)NC(CCC(=O)O)C(=O)O)cc1)CN2 (stereo not given)	none (no result: HBB splice mod, GFP derepression, Ub-GFP proteasome, HEK293 cAMP ctrl, TSHR agonist)
Cc1cc(C)n2nc(NCc3cccc(Br)c3)nc2n1	TSHR agonist 1µM
CCOC(=O)c1ccc(NC(=O)CCc2nc(-c3ccccc3)no2)cc1	ERK AVP inh 15.8µM
C=C1C(=O)OC2C[C@@]3(C)CCCC(C)C3=CC12 (stereo not given in full)	none (no result: HBB splice mod, GFP derepression, Ub-GFP proteasome, HEK293 cAMP ctrl, TSHR agonist)
